Our source for the Potency values is PubChem BioAssay (Tox21).

Unmarked numbers belong to inactive results. Inconclusive results are not listed. Active and inactive are the calls of the source. Unless noted, calls follow the shape of the full dose curve.

The nature of assay [1]: Nuclear factor erythroid 2-related factor 2/antioxidant responsive element (Nrf2/ARE) small molecule agonists: qHTS cell viability counter screen in human keratinocytes (AID 1919968; active = well fitted curve in the direction sought with a large enough effect in the repeat runs; an effect the other way counts as inactive or inconclusive; also: nearly all actives have a fitted effect of over 55% in size; also: potency is read from the fitted curve at half-maximal effect). A digest of the protocol: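 Cells of the KeratinoSens line were plated at 1,500 per well and left for 5 h before compound transfer from DMSO stocks. After a 23 h incubation (37 C, 5% CO2), CellTiter-Fluor was added. Signal was taken as fluorescence intensity 1 h later.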
(In general: qHTS replaces the single test concentration by a dilution series.)

Assay [2] in a line: Nuclear factor erythroid 2-related factor 2/antioxidant responsive element (Nrf2/ARE) small molecule agonists: luciferase reporter gene qHTS assay in human keratinocytes (AID 1919969). Also: nearly all actives have a fitted effect of over 35% in size.
The target in assay [3] is Gonadotropin-releasing hormone receptor (Homo sapiens) (UniProt P30968). Put plainly: Human gonadotropin-releasing hormone receptor (GnRHR) small molecule agonists, calcium flux assay in GnRHR-HEK293 cells (AID 1920063). Also: nearly all actives have a fitted effect of over 35% in size. The method, boiled down:
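Compounds dissolved in DMSO are pin-transferred onto dye-loaded GnRHR-HEK293 cells, which were seeded 18 h before at 37 C/5% CO2. Calcium signal is read as fluorescence intensity at 1 s intervals for 3 min.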
(In general: Calcium assays in cells follow changes in intracellular calcium, usually with a dye or a luminescent sensor.)

In assay [4] the target is KiSS-1 receptor (Homo sapiens) (UniProt Q969F8). Description: Human kisspeptin (KISS1R) small molecule agonists, calcium flux assay in KISS1R-HEK293 cells (AID 1920064; active = well fitted curve in the direction sought with a large enough effect in the repeat runs; an effect the other way counts as inactive or inconclusive). A digest of the protocol:
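Cell line: HEK293, stable human KISS1R. Dye loading 1 h at 37 C after 18 h culture. Read: kinetic fluorescence, 480/540 nm, 3 min at 1 s intervals.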

Assay [5] is described as follows: G protein-coupled receptor (GPCR) small molecule agonists, calcium flux assay: HEK293 wild type cell line counter screen (AID 1920065). A digest of the protocol:
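Tox21 10K compounds, 15 concentrations each in triplicate, pin-transferred in DMSO onto dye-loaded cells; kinetic read at 480/540 nm for 3 min, 1 s intervals.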

A short description of assay [6]: p53 small molecule agonists, cell-based qHTS assay with human liver microsomes (AID 1963577).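 Also: p53 response element beta-lactamase reporter cells with liver microsomes plus NADPH.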 The method, boiled down: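 16 h, 37 C exposure of p53RE-bla cells to compounds with human liver microsomes and NADPH (0.5 mg/mL final each); detection via LiveBLAzer mixture, 2 h dark at room temperature.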
Assay [7] is described as follows: p53 small molecule agonists, cell-based qHTS assay with rat liver microsomes (AID 1963578). The method, boiled down:
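With rat liver microsomes and NADPH present (0.5 mg/mL final each), p53RE-bla cells are treated with compound for 16 h at 37 C. LiveBLAzer detection mixture is then applied for 2 h at room temperature in the dark.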

A short description of assay [8]: p53 small molecule agonists, cell-based qHTS assay with human liver microsomes: qHTS cell viability counter screen (AID 1963579). Also: nearly all actives have a fitted effect of over 45% in size. A digest of the protocol:
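In this multiplexed counter screen, the reporter plates were subsequently treated with CellTiter-Glo so that cell viability, reflected by luminescence, could be recorded for p53RE-bla cells dosed 16 h with compounds under microsomal activation (HLM and NADPH).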

Assay [9] is described as follows: p53 small molecule agonists, cell-based qHTS assay with rat liver microsomes: qHTS cell viability counter screen (AID 1963580). Also: nearly all actives have a fitted effect of over 45% in size. A digest of the protocol:
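Cytotoxicity counter screen: intracellular ATP read by CellTiter-Glo luminescence in the p53 reporter wells. HCT-116 p53RE-bla cells were treated for 16 h at 37 C alongside rat liver microsomes and NADPH, each 0.5 mg/mL final.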

Assay [10] can be described thus: p53 small molecule agonists, cell-based qHTS assay: qHTS cell viability counter screen (AID 1963581). Also: nearly all actives have a fitted effect of over 45% in size. The method, boiled down: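 ATP content measured by luminescence in HCT-116 p53RE-bla cells treated 16 h at 37 C, same wells as the reporter screen.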
Assay [11] in a line: p53 small molecule agonists, cell-based qHTS assay (AID 1963582; active = well fitted activation curve with a large enough effect in the signal ratio in the repeat runs, not every such curve was filed as active; the % refers to the signal ratio). The method, boiled down: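 16 h compound exposure (37 C) of p53 response element–bla cells, preceded by 5 h recovery at 37 C/5% CO2; read-out via LiveBLAzer B/G FRET substrate, 2 h RT, fluorescence intensity.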
Assay [12] has as its target 5-hydroxytryptamine receptor 2A (Homo sapiens) (UniProt P28223). Put plainly: 5-hydroxytryptamine receptor 2A (HTR2A) small molecule antagonists, cell-based qHTS assay (AID 1963586). Also: nearly all actives have a fitted effect of over 45% in size. The method, boiled down:
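CHO cells stably expressing human HTR2A were plated for 18 h at 37 C, then loaded with calcium dye for 1 h. Compounds were preincubated 5 min at room temperature before DOI (4 nM solution) was added. Kinetic fluorescence was read for 3 min.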

The target is the same in assay [13]. Description: 5-hydroxytryptamine receptor 2A (HTR2A) small molecule agonists, cell-based qHTS assay (AID 1963587). Also: nearly all actives have a fitted effect of over 30% in size. A digest of the protocol:
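Kinetic calcium-flux fluorescence (2 min, 1 sec intervals) after compound addition in agonist mode. HTR2A-CHO cells were cultured 18 h, then dye-loaded 1 h at 37 C.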

The target of assay [14] is Muscarinic acetylcholine receptor M1 (Homo sapiens) (UniProt P11229). Put plainly: Cholinergic receptor muscarinic 1 (CHRM1) small molecule antagonists, cell-based qHTS assay (AID 1963588). Also: nearly all actives have a fitted effect of over 40% in size. A digest of the protocol: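 Compounds were tested at 15 concentrations in three independent runs. Dye-loaded CHRM1-CHO cells were exposed 5 min at room temperature before stimulation by acetylcholine added at 50nM. Intracellular calcium was read kinetically on FDSS for 3 min.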

The target is the same in assay [15]. Put plainly: Cholinergic receptor muscarinic 1 (CHRM1) small molecule agonists, cell-based qHTS assay (AID 1963589). Also: nearly all actives have a fitted effect of over 35% in size. A digest of the protocol:
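Homogeneous fluorescence calcium flux, agonist mode. Human M1-expressing CHO cells; compound dosed at 15 concentrations, three independent runs; signal sampled every 1 sec.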

Assay [16] in a line: cAMP Responsive Elements (CRE) small molecule agonists, cell-based qHTS assay (AID 1963590). The method, boiled down: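 HEK 293T cells stably bearing CRE-bla were plated at 2,000 cells per well and rested 18 h. Compounds, positive controls or DMSO were added for 3 h at 37 C. LiveBLAzer B/G substrate was then loaded for 2 h at room temperature.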
The nature of assay [17]: cAMP Responsive Elements (CRE) small molecule antagonists, cell-based qHTS assay (AID 1963591; active = well fitted inhibition curve with a large enough effect in the signal ratio in the repeat runs, not every such curve was filed as active; the % refers to the signal ratio). A digest of the protocol: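 First, CRE-bla HEK293T cells settled 18 h at 37 C. Next, compound and 0.25 uM final NKH477 were applied for 3 h. Last, LiveBLAzer B/G substrate was loaded for 2 h at room temperature.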
In assay [18] the target is Beta-2 adrenergic receptor (Homo sapiens) (UniProt P07550). Description: Adrenergic beta2 receptor (ADRB2) small molecule antagonists, cell-based qHTS assay (AID 1963592). Also: series mostly up to about 92 µM; nearly all actives have a fitted effect of over 50% in size. The method, boiled down: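 Assay format: CHO-ADRB2 cells, 18-20hr seeding at 37C/5% CO2, then compound plus 1nM isoproterenol agonist mix for 0.5hr RT. Homogeneous time-resolved fluorescence cAMP detection after 1hr, expressed as 665/615 nm ratio.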

The target is the same in assay [19]. Put plainly: Adrenergic beta2 receptor (ADRB2) small molecule agonists, cell-based qHTS assay (AID 1963593).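 Also: CHO cells stably overexpressing human ADRB2.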 The method, boiled down:
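CHO cells stably over-expressing ADRB2 were plated overnight at 37C, then dosed with compounds plus a stimulation mix containing 100uM IBMX and 25uM Ro-20-1724 for 0.5hr at room temperature. cAMP was measured by HTRF competition, 1hr.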

For assay [20], the target named is D(2) dopamine receptor (Homo sapiens) (UniProt P14416). Put plainly: Dopamine D2 receptor (DRD2) small molecule agonists, cell-based qHTS assay (AID 1963594). Also: nearly all actives have a fitted effect of over 35% in size. A digest of the protocol: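 cAMP accumulation in DRD2-HEK293 cells measured by HTRF after 1 h detection; compounds added 10 min before NKH477 (200nM […]) forskolin-analogue stimulation, 30 min at room temperature, with Ro20-1724 present at 0.1 mM final.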
Sequence of D(2) dopamine receptor (Homo sapiens) (P14416 whole entry, looked up): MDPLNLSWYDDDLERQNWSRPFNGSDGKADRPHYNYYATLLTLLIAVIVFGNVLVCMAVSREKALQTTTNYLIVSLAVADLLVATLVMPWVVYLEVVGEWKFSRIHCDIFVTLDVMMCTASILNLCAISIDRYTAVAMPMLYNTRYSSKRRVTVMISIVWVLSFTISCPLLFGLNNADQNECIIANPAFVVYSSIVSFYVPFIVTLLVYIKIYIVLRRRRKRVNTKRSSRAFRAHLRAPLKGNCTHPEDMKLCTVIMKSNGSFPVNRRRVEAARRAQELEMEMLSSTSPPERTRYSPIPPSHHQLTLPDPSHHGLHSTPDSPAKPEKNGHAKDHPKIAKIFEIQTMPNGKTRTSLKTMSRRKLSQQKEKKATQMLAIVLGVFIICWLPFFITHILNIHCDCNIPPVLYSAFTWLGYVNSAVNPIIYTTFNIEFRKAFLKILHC

Sequence of Beta-2 adrenergic receptor (Homo sapiens) (P07550 whole entry, looked up): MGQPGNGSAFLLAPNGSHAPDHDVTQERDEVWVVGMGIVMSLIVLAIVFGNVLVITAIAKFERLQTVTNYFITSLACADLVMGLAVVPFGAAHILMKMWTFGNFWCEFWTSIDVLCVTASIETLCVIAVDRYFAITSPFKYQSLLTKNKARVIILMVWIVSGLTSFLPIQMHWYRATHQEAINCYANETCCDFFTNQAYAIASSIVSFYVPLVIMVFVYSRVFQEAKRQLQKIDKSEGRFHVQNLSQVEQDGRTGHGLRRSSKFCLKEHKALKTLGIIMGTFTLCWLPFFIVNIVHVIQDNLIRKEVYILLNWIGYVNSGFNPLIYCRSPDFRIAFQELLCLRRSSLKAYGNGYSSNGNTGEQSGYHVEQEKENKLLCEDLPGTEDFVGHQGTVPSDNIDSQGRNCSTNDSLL
Sequence of 5-hydroxytryptamine receptor 2A (Homo sapiens) (P28223 whole entry, looked up): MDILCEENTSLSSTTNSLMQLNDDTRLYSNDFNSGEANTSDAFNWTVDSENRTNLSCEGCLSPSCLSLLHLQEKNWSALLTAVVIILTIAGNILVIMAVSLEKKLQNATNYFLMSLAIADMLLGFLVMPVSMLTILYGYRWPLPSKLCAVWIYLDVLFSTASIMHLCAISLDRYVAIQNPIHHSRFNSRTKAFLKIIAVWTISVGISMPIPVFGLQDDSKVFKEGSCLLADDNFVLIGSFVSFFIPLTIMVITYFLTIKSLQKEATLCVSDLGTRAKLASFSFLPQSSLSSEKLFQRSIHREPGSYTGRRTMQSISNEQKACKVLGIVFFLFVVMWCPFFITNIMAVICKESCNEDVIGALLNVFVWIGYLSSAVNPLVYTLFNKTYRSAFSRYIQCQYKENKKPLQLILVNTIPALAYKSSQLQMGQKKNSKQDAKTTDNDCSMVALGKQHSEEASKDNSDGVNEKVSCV
Sequence of Muscarinic acetylcholine receptor M1 (Homo sapiens) (P11229 whole entry, looked up): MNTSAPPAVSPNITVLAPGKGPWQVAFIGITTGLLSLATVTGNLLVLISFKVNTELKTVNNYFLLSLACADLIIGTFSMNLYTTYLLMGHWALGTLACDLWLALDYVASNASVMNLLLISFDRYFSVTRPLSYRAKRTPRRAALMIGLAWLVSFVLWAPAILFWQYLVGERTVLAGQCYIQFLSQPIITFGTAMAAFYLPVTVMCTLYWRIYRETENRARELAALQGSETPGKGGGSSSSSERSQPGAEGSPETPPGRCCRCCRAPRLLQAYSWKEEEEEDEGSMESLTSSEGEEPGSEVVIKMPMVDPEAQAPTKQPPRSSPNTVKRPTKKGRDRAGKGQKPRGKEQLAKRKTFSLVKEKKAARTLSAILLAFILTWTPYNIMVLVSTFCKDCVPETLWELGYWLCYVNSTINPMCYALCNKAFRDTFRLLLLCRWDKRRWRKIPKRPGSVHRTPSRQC
Sequence of Gonadotropin-releasing hormone receptor (Homo sapiens) (P30968 whole entry, looked up): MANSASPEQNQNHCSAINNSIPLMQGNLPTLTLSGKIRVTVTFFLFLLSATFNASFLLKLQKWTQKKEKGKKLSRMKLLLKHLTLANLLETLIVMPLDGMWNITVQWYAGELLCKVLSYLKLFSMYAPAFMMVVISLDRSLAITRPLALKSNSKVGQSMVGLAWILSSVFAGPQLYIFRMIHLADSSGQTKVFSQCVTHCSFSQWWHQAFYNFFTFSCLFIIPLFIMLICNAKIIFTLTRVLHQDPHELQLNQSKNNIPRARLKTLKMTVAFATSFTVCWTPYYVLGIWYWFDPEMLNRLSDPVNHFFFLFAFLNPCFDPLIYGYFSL
Sequence of KiSS-1 receptor (Homo sapiens) (Q969F8 whole entry, looked up): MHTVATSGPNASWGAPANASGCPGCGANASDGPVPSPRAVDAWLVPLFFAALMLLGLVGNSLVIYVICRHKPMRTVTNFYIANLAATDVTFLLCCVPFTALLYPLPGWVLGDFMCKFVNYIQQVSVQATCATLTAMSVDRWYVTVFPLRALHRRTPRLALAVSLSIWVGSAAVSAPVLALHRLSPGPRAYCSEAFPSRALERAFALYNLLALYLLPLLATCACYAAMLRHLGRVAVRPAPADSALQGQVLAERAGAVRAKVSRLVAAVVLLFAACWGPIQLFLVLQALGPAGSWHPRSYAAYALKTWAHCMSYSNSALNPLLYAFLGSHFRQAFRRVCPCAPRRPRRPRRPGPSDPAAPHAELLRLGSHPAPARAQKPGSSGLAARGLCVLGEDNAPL

Consider `Cc1cccc(S(=O)(=O)O)c1C`, for which the Potency entry in assay [1], in assay [2], in assay [3], in assay [4], in assay [5] and in assay [6] was “inactive” in each case. The Potency entry in [7], in assay [8], in assay [9], in assay [10], in assay [11] and in assay [12] was “inactive” in each case. In addition, the Potency entry in assay [13], in assay [14], in [15], in assay [16], in [17] and in assay [18] was “inactive” in each case. In addition, the Potency result in assay [19] and in assay [20] was “inactive” throughout.
Turning to `N#C[C@@H]1C[C@@H]2C[C@@H]2N1C(=O)[C@@H](N)C12CC3CC(CC(O)(C3)C1)C2`, the Potency entry in assay [1], in assay [2], in assay [3], in assay [4], in assay [5] and in [6] was “inactive” throughout. For the same molecule, the Potency result in assay [7], in assay [8], in assay [9], in assay [10], in assay [11] and in [12] was “inactive” each time. Moreover, the Potency entry in [13], in [14], in [15], in [16], in assay [17] and in assay [18] was “inactive” each time. Further, the Potency entry in assay [19] and in assay [20] was “inactive” throughout.
As for `CNCCS(=O)(=O)O`, the Potency entry in [1], in assay [2], in assay [3], in assay [4], in [5] and in assay [6] was “inactive” each time. For the same molecule, the Potency result in [7], in assay [8], in assay [9], in assay [10], in assay [11] and in [12] was “inactive” in each case. The Potency entry in assay [13], in assay [14], in [15], in [16], in [17] and in [18] was “inactive” each time. Besides, the Potency entry in assay [19] and in assay [20] was “inactive” throughout.
On to `N#CC1(c2ccc(F)cc2)CCC(=O)CC1`, for which the Potency entry in [1], in assay [2], in assay [3], in assay [4], in assay [5] and in [6] was “inactive” each time. Also, the Potency entry in [7], in assay [8], in [9], in assay [10], in assay [11] and in assay [12] was “inactive” each time. Further, the Potency result in assay [13], in assay [14], in assay [15], in [16], in [17] and in assay [18] was “inactive” each time. The Potency entry in [19] and in assay [20] was “inactive” throughout.
In the case of `O=C1c2ccccc2C(=O)C1c1ccc2cc(S(=O)(=O)O)cc(S(=O)(=O)O)c2n1`, the Potency in assay [1] is 58.9 µM (active). Moreover, the Potency result in [2], in assay [3], in [4], in [5], in [6] and in assay [7] was “inactive” each time. In addition, the Potency result in assay [8], in [9], in assay [10], in [11], in [12] and in assay [13] was “inactive” throughout. For the same molecule, the Potency entry in assay [14], in [15], in assay [16], in [17], in assay [18] and in assay [19] was “inactive” throughout. In [20], the Potency entry is “inactive”.
With `CCCCC(O)/C=C(C)/C=C/C=C/C(=O)N1CCCC1=O` (stereo not given), the Potency result in assay [1], in assay [2], in assay [3], in [4], in assay [5] and in assay [6] was “inactive” in each case. The Potency entry in assay [7], in [8], in assay [9], in assay [10], in assay [11] and in [12] was “inactive” in each case. Besides, the Potency result in assay [13], in assay [14], in [15], in assay [16], in [17] and in assay [18] was “inactive” throughout. In addition, the Potency entry in assay [19] and in assay [20] was “inactive” in each case.
On to `O=C(O)CNC(=O)c1ccccc1I`, for which the Potency entry in assay [1], in [2], in [3], in [4], in [5] and in assay [6] was “inactive” each time. Further, the Potency result in assay [7], in assay [8], in [9], in assay [10], in [11] and in assay [12] was “inactive” throughout. Further, the Potency result in assay [13], in [14], in [15], in assay [16], in [17] and in assay [18] was “inactive” throughout. Further, the Potency entry in assay [19] and in assay [20] was “inactive” in each case.
